Assay outcomes (PubChem BioAssay)
Hits are enriched below; roughly 4.1% of the tested compounds scored in any of these assays.
hcDAF-12 act – H. contortus DAF-12 activation, primary screen; HEK293 hcDAF-12 lit1-tk-luc reporter, luminescence; 0% DMSO, 100% Δ7-dafachronic acid; activation, % at 6.8 µM; 370,000 tested, 1.4% active; AID 652067;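 active means activation above the mean of all tested compounds plus 3 SD, cut at about 5.5% in these data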;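 further: 100% = response to 3 µM Δ7-dafachronic acid high control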
DAX1 inh-1 – DAX1 (NR0B1) inhibition, primary screen; HEK293T StAR-luciferase reporter, SF-1/DAX-1 repression relief; inhibition, % at 6.8 µM; 370,000 tested, 1.1% active;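 active means inhibition above the mean over all tested compounds plus 3 SD, cut at about 3.6% in these data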;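 further: 0% = DAX-1 cells with DMSO and 100% = cells lacking DAX-1 with DMSO; higher inhibition means more luminescence from relief of DAX-1 repression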
ssDAF12 agonist – activators of S. stercoralis DAF-12 nuclear receptor. HEK293 ssDAF-12/GRIP1 lit1-tk-luc reporter, luminescence; % of 3 µM dafachronic acid response. activation, % at 6.8 µM. 370,000 tested, 1% active. AID 652126;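 active means activation above the mean over all tested compounds plus 3 SD, cut at about 0.9% in these data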;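 further: 0% = DMSO-only wells and 100% = 3 µM delta7-dafachronic acid wells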
hgDAF12 agonist – activates the H. glycines DAF-12 receptor ligand-binding domain; 370,000 tested, 1.8% active; HEK293 GAL4-hgDAF12 UAS-luciferase reporter, agonist luminescence; normalized to butyrate control; activation, % at 6.8 µM;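 active means activation above a cutoff set at the mean of all screened compounds plus 3 SD, cut at about 10% in these data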;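 further: 0% = DMSO wells and 100% = sodium butyrate wells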
DAX1 inh-2 – NR0B1 (DAX1) inhibition. P51843. HEK293 Gal4-DAX1 luciferase reporter, luminescence. inhibition, % at 6.75 µM. 340,000 tested, 0.99% active;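 active means inhibition above the mean over all tested compounds plus 3 SD, cut at about 4.2% in these data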;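 further: 0% = DAX1-transfected cells with DMSO and 100% = empty-vector control cells with DMSO; inhibition shows as a rise in luminescence from relieved DAX1 repression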
Target sequence (P51843 207-470 limits assumed): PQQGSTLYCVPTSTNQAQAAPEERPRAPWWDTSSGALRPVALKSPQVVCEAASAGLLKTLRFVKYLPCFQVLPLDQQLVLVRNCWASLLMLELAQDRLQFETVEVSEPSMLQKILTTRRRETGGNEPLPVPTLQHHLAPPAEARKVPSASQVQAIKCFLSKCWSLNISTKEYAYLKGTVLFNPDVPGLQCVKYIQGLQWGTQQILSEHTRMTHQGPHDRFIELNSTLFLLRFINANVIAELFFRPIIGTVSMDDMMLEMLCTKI
PolyA inh – blocks polyadenylation in yeast reporter cells; S. cerevisiae SKY197-pL101 polyadenylation reporter, beta-gal luminescence; efflux-impaired pdr1/pdr3 knockout yeast; score 100 = 6 SD above DMSO; activity score, % at 12 µM; 300,000 tested, 0.02% active; AID 1875;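 active means lowest replicate activity score at least 50, where 100 means six control SD above control mean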;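 further: yeast exposed to compound for 9 h at 30 °C; higher score means more reporter readthrough which indicates perturbed polyadenylation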
DAX1 inh confirm – NR0B1 (human) inhibition, confirmation; shares compounds with DAX1 inh-1; HEK293T StAR-promoter luciferase reporter, SF-1/DAX-1 repression; inhibition, % at 6.8 µM; 2,400 tested, 87% active;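 active means inhibition above the average of every tested compound plus 3 SD, cut at about 3.8% in these data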;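 further: 0% = DAX-1 cells with DMSO and 100% = no DAX-1 control cells with DMSO; active compounds raise luminescence by relieving repression of the StAR reporter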
SF1 mutant ctr – counter-screen for DAX1 inhibitors: nonselective inhibitors with SF-1 AF2 mutant; shares compounds with DAX1 inh-1; HEK293 StAR-luciferase, luminescence; inhibition, % at 6.8 µM; 2,400 tested, 78% active; AID 652136;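 active means inhibition above the mean of all tested compounds plus 3 SD, cut at about 3% in these data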;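 further: 0% = DAX-1 transfected cells with DMSO and 100% = cells without DAX-1 with DMSO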
An asterisk follows results filed as active; · = no result given.

SMILES	hcDAF-12 act	DAX1 inh-1	ssDAF12 agonist	hgDAF12 agonist	DAX1 inh-2	PolyA inh	others
CCc1ccc(-c2nn(Cc3ccccc3)cc2C=O)cc1	1.5	3.5	-0.7	13.2*	1.4	-18.3
O=C1/C(=C\c2ccccc2)C2OCC=C3CN4CCC56c7ccccc7N1C5C2C3CC46 (centres undefined)	-0.6	-0.5	-1.0	2.2	0.5	-5.3
CCC1CN1P(=O)(c1ccccc1)N1CC1CC (centres undefined)	0.4	1.0	-0.8	5.0	1.7	·
O=Cc1cn(Cc2c(F)cccc2Cl)nc1-c1ccccc1	0.7	0.5	0.0	1.0	-0.1	6.2
Cc1ccc2c(c1)N(N=O)CCC2	2.6	0.4	-1.4	-0.2	1.9	-15.1
CCNC(=O)NC(=O)C(C)OC(=O)c1c(C)nn(Cc2ccccc2)c1Cl (centres undefined)	-0.7	-0.2	-1.5	-0.9	6.3*	8.5
Cc1ccc(S(=O)(=O)Cc2ccc(C(=O)N3CCC4(CC3)OCCO4)o2)cc1	5.8*	0.1	-0.5	0.3	1.3	1.1
O=C(O)Cn1cc(/C=C2\C(=O)NC(=O)N(c3ccc(Cl)cc3)C2=O)c2ccccc21	2.2	0.3	1.2*	-0.6	-0.3	16.4
O=C(c1cc2cc(F)ccc2[nH]1)N1CCC2(CC1)OCCO2	4.3	0.7	1.8*	2.9	0.5	-4.5
Cc1ccc2c(c1)C1CN(C)CCC1N2C(=O)CCCN1C(=O)c2cccc3cccc(c23)C1=O (centres undefined)	-0.5	0.7	-2.0	0.8	-1.8	-11.0
COc1ccc(Cl)cc1N=Cc1c(O)n(C)c(=O)n(C)c1=O	-2.5	-0.1	-1.3	4.0	-0.3	-6.2
COc1cc(C2c3cc(O)c(OC)cc3CC3C(=O)OCC32)ccc1O (centres undefined)	-0.6	1.1	-1.4	-1.6	4.8*	·
CNC(=O)OCc1n(C)cc[n+]1C	-2.1	0.9	-1.4	0.3	0.9	19.1
COC(=O)c1c(C)[nH]c(C(=O)C(C)[N+]23CCN(CC2)CC3)c1C (centres undefined)	-1.0	1.2	-1.8	-2.4	0.1	-5.8
C/C(=N\NC(=O)c1ccccc1)c1c(O)n(C2CCCCC2)c(=O)[nH]c1=O	4.0	6.0*	-0.5	9.6	0.5	-4.9	DAX1 inh confirm=1.9;SF1 mutant ctr=2.2
O=C1C2CCCC1C(N1CCCCC1)CC2 (centres undefined)	-1.7	-0.2	-1.2	2.4	-0.3	-4.5
O=C1C(=O)N(c2ccccc2)P(=O)(N(CCCl)CCCl)N1c1ccccc1	5.3	8.1*	0.1	12.1*	3.0	·	DAX1 inh confirm=6.2*;SF1 mutant ctr=3.0*
O=C(CN1CC(c2ccccc2)CC1=O)Nc1ccc(F)cc1 (centres undefined)	-1.6	-0.7	-1.6	2.3	5.2*	-5.5
CCOc1cc(C=C2C(=O)NC(=O)NC2=O)ccc1OS(=O)(=O)c1ccccc1	·	·	·	·	0.5	-2.6
COc1ccccc1N1CCN(Cc2cccc(Br)c2)CC1	-1.4	-0.1	-1.0	-1.6	2.5	-10.7
Nc1nonc1OCCCCOc1nonc1N	-1.6	0.0	3.3*	-0.8	1.3	-0.9
CN1CCN(Cc2cc(=O)n3ccsc3n2)CC1	0.6	0.8	-0.2	-0.6	0.8	4.6
Nc1ccc2c(c1)oc1ccccc12	1.9	2.0	-0.9	11.2*	1.2	-1.6
CC[C@H]1CN2CCC1C[C@@H]2[C@H](O)c1ccnc2ccc(OC)cc12 (some centres undefined)	-1.6	0.6	-1.0	-2.8	0.1	·
COc1cc(/C=C/[N+](=O)[O-])ccc1OC(=O)c1cccnc1	4.7	-0.2	1.3*	-1.6	0.5	-7.3
O=C(c1ccc(F)cc1Cl)N1CCC2(CC1)OCCO2	-1.4	0.4	-1.4	0.4	-0.2	-3.0
